Sampled rows, rich in hits. Any-hit rate of the full collection: about 22%.
CHX counter – counter-screen hit for Shiga toxin inhibitors, cycloheximide | hit rate 12% among 300,000 | max response, % | cell reporter, cycloheximide protein synthesis inhibition counterscreen; in the data active = max response mostly above about 13%, no sharp cut-off; inactive = mostly below about 14%; also: read at 38.3 µM for the half of the compounds with a filed dose; 0% is about no effect
Shiga inhibitor – inhibitors of Shiga toxin in Vero cells; Vero cells, Shiga toxin protein synthesis inhibition reporter; inhibition, % at 38.7 µM; hit rate 9.2% among 290,000; AID 2315; in the data active = inhibition mostly above about 28%, no sharp cut-off; inactive = mostly below about 43%; also: 0% is about no effect
Pf growth 96h – P. falciparum growth inhibition at 96 hour, primary screen for plastid delayed-death inhibitors. P. falciparum luciferase reporter growth, 96 h. Potency, µM (top dose mostly 28.7 µM), for inactives: at the top dose activity change, negative = inhibition, usual class: inhibitors. hit rate 6.9% among 320,000; also: potency is read from the fitted curve at half-maximal effect; % is scaled to controls: 0 for no effect and ±100 for the full control effect
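P. falciparum expressing integrated firefly luciferase grown in erythrocytes (2% hematocrit, 0.05% parasitemia final) with compounds for 96 hours at 37 C, 5% CO2. Growth inhibition read as loss of luminescence after adding luciferase detection reagent.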
Pf growth 48h – inhibits P. falciparum growth in the first generation, 48 h; P. falciparum luciferase growth in erythrocytes, 48 h; Potency, µM (doses to about 28.7 µM), for the others: at the top dose activity change, negative = inhibition, most hits filed as inhibitors; hit rate 5.9% among 310,000; also: potency is read from the fitted curve at half-maximal effect; % is scaled to controls: 0 for no effect and ±100 for the full control effect
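Cell-based growth assay: transgenic P. falciparum expressing firefly luciferase, cultured in red cells within RPMI 1640 containing 0.5% w/v Albumax, 24 mM bicarbonate and gentamycin. A drop in luciferase activity indicates inhibition.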
LmPK inh – LmPK (Leishmania mexicana) enzyme inhibition | AID 1721 | purified LmPK, Kinase-Glo ATP luminescence, 1 h | hit rate 0.37% among 290,000 | Potency, µM (series often up to 57.5 µM), inactives show at the highest dose activity change, negative = inhibition, actives largely listed as inhibitors; also: potency is read from the fitted curve at half-maximal effect; % is scaled to controls: 0 for no effect and ±100 for the full control effect
Target sequence (Q27686 whole entry, looked up): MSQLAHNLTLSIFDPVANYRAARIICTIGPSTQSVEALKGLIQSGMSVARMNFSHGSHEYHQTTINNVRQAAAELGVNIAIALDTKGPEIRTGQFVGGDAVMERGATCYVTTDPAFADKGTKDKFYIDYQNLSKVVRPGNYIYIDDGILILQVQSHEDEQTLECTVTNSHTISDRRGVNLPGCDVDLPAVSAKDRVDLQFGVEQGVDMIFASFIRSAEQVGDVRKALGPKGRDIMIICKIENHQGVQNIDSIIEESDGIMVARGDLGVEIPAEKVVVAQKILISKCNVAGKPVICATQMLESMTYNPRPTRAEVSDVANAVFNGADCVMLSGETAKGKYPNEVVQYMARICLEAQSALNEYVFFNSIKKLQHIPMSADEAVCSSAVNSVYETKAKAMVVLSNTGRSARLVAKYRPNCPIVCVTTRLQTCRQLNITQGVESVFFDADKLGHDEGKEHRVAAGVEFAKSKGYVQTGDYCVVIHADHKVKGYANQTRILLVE
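Kinase-Glo luminescence read after 1 h RT reaction of 0.1 nM LmPK with 0.5 mM PEP and 0.1 mM ADP. Activity scaled between uninhibited and enzyme-free controls.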
Numbers without * were called inactive; [ ] = remark or other dose. Unless noted, calls follow the shape of the dose curve; as a rule, active = well fitted inhibition curve with a large enough effect; inconclusive = small, poorly fitted or top-dose-only effect, or another doubt; inactive = no such curve, though single readings can be large or run the other way.

`Cc1cccc(N2CCN(S(=O)(=O)c3cccc4nonc34)CC2)c1C` gave CHX counter -5.1, Shiga inhibitor -12.6, Pf growth 96h 2.94µM*, Pf growth 48h -12.9% and LmPK inh 0.0%.
`COc1ccc(C2CC(c3ccc(OC)c(OC)c3)=NN2S(C)(=O)=O)cc1` (configuration not stated) gave CHX counter 63.1*, Shiga inhibitor 88.2*, Pf growth 96h 222.9%, Pf growth 48h 173.4% and LmPK inh -0.2%.
`CCOC(=O)N1CCC(N2C(=O)c3ccccc3C2Nc2cc(C(=O)OC)cc(C(=O)OC)c2)CC1` (configuration not stated) gave CHX counter -4.9, Shiga inhibitor -11.3, Pf growth 96h 8.28µM* and LmPK inh 14.3%.
COc1cc(OC)c(CN2CCCCCCC2)cc1Br was read as CHX counter 1.4, Shiga inhibitor -3.7, Pf growth 96h 13.1µM* and LmPK inh -3.4%.
`CCCCOc1ccc(C(=O)NCc2ccccn2)cc1` gave CHX counter 20.9*, Shiga inhibitor 33.9, Pf growth 48h -0.5% and LmPK inh -5.0%.
Cc1ccsc1C(=O)N(C)C1CCS(=O)(=O)C1 (configuration not stated) was read as Pf growth 96h 60.1% and Pf growth 48h 57.1%.
For CC(N)C(=O)NC(C(=O)N1CCCC1C(=O)NC(c1ccccc1)c1ccccc1)C(C)C (configuration not stated) the results were Pf growth 96h -13.4% and Pf growth 48h 32.0%.
CN1C(CCl)Nc2cc(Cl)c(S(N)(=O)=O)cc2S1(=O)=O (configuration not stated) was read as Pf growth 96h 12µM* and Pf growth 48h -20.2%.
Screening O=C(NCCc1cccs1)C1CC(c2ccc([N+](=O)[O-])cc2)=NO1 (configuration not stated) returned CHX counter 59.4*, Shiga inhibitor 77.4*, Pf growth 96h 11.9%, Pf growth 48h 41.0% and LmPK inh -4.0%.
CC(C)(C)c1ccc(C(=O)N2CCNCC2)cc1 was read as CHX counter 10.5, Shiga inhibitor -7.8, Pf growth 48h 18.1% and LmPK inh -3.6%.
`CC(=O)Nc1ccccc1C(=O)OCc1cccc(F)c1` gave CHX counter 25.8*, Shiga inhibitor 42.0, Pf growth 96h 13.0%, Pf growth 48h 40.6% and LmPK inh 2.5%.
Screening COc1ccc2oc(C(=O)N3CCN(C(c4ccccc4)c4ccccc4)CC3)c(C)c2c1 returned Pf growth 96h 4.65µM* and Pf growth 48h 3.7µM*.
Screening Cc1ccc(S(=O)(=O)N(C)c2ccccc2C(=O)N2CCCC2)cc1 returned CHX counter 4.0, Shiga inhibitor -5.7, Pf growth 96h inconclusive, Pf growth 48h -14.7% and LmPK inh -8.4%.
CCc1cccc(CC)c1-n1c(SCn2nnc3ccccc3c2=O)nnc1-c1cccnc1 was read as CHX counter -1.6, Shiga inhibitor -13.4, Pf growth 96h 4.15µM* and LmPK inh -2.1%.
`CC(=O)N1CCc2cc(S(=O)(=O)NCC(=O)NCc3ccccc3Cl)ccc21` gave CHX counter -7.9, Shiga inhibitor -6.1, Pf growth 96h 9.28µM*, Pf growth 48h -13.6% and LmPK inh -7.5%.
Cc1ccc(OCC(=O)NNC(=S)NC(=O)C2CCCCC2)c(C)c1 was read as CHX counter -1.7, Shiga inhibitor -7.8, Pf growth 96h inconclusive, Pf growth 48h 1.4% and LmPK inh -6.1%.
CN1CCCN(C(=O)c2c(F)cccc2Cl)CC1 was read as CHX counter -1.5, Shiga inhibitor -14.6, Pf growth 96h -23.6%, Pf growth 48h 9.3% and LmPK inh -4.7%.
For O=C(NC(=S)Nc1ccc(N2CCOCC2)cc1)c1ccccc1 the results were CHX counter 15.6, Shiga inhibitor 41.7, Pf growth 96h 33.0%, Pf growth 48h 216.1% and LmPK inh 1.2%.
C/C(=N\NC(=O)C(C)Sc1ccccc1)C(C)(C)C (configuration not stated) was read as CHX counter 1.8, Shiga inhibitor -12.0, Pf growth 96h 108.9%, Pf growth 48h 12.2% and LmPK inh 1.9%.
Screening O=S(=O)(c1ccc(OCC(O)CNCc2ccco2)c(Cl)c1)N1CCOCC1 (configuration not stated) returned CHX counter -2.7, Shiga inhibitor 20.5, Pf growth 96h inconclusive, Pf growth 48h 8.28µM* and LmPK inh 2.4%.
`COc1ccc(S(=O)(=O)N2CCOCC2)cc1NC(=O)c1ccc(=O)[nH]c1` gave Pf growth 96h 10.1% and Pf growth 48h inconclusive.
For Cc1ccc(NC2=CC(=O)CC(C)(C)C2)c(N)c1 the results were CHX counter 60.4*, Shiga inhibitor 128.1*, Pf growth 48h 19.1% and LmPK inh -5.3%.
Screening O=C(CCCN1C(=O)/C(=C/c2ccccc2Cl)SC1=S)Nc1cccnc1 returned CHX counter 28.9*, Shiga inhibitor 41.7*, Pf growth 96h 87.3%, Pf growth 48h inconclusive and LmPK inh -9.4%.
CCCc1nc2ccccc2c(=O)n1-c1ccc(O)cc1 was read as CHX counter -4.5, Shiga inhibitor 20.6, Pf growth 96h 40.9%, Pf growth 48h -10.6% and LmPK inh -3.0%.
For O=C(O/N=C1/CCSc2ccccc21)c1ccccc1 the results were CHX counter 38.7*, Shiga inhibitor 39.9*, Pf growth 96h inconclusive, Pf growth 48h 62.7% and LmPK inh inconclusive.
CCOc1ccccc1NC(=O)NCCCCc1ccccc1 was read as CHX counter -0.7, Shiga inhibitor 3.9, Pf growth 96h inconclusive, Pf growth 48h inconclusive and LmPK inh -2.6%.
O=[N+]([O-])c1cc(S(=O)(=O)N2CCCC2)ccc1NCCCN1CCOCC1 was read as CHX counter 7.4, Shiga inhibitor 2.0, Pf growth 96h inconclusive, Pf growth 48h -10.7% and LmPK inh -3.4%.
CCN(CC(=O)Nc1c(F)cccc1F)C(=O)c1cnccn1 was read as Pf growth 96h 20.0% and Pf growth 48h 0.0%.
Screening Nc1c2c(nc3sc4c(c13)CCCCC4)CCCCC2 returned CHX counter 51.2*, Shiga inhibitor 58.6*, Pf growth 96h 109.1%, Pf growth 48h 150.8% and LmPK inh -13.8%.
`O=C(c1ccccc1F)N1CCN(S(=O)(=O)c2ccc(S(=O)(=O)N3CCCCCC3)cc2)CC1` gave CHX counter -1.6, Shiga inhibitor 4.1, Pf growth 96h -4.2%, Pf growth 48h 11.7µM* and LmPK inh 1.1%.
